Screening results (PubChem)
The list is not random: actives were taken first. Their share in the collection is about 18%.
CtBP-E1A inh: inhibitors of CtBP/E1A interaction | AlphaScreen GST-E1A/His-CtBP binding, 1536-well; active compounds read low | hit rate 0.49% among 340,000 | activity change, % (test concentration not listed); in the data active means activity change below about -65%; inconclusive means mostly about -30% to -63%
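Homogeneous bead-based format: GST-tagged E1A captured on glutathione donor beads, His-tagged CtBP on nickel acceptor beads; compounds precede bead addition by 2 h at 37 °C.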
TDP1 cell CPT: DT40-hTDP1 cell growth loss with CPT; chicken DT40 Tdp1-/-;hTDP1 cells + 20 nM CPT, ATP luminescence, 48 h; Potency, µM (doses to about 46.2 µM), actives largely listed as inhibitors; hit rate 12% among 420,000; further: nearly all actives have a fitted effect of over 55% in size
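Chicken DT40 Tdp1-/- cells complemented with human TDP1, 400 cells/well, exposed to compounds plus 20 nM camptothecin for at least 48 h at 37 C; viability read as ATP content by CellTiter-Glo luminescence.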
Six1-Eya2 inh: Six1/Eya2 interaction inhibition; AlphaScreen GST-Six1/His-Eya2 binding, biochemical; active compounds read low; activity change, % (no concentration beside the values); hit rate 0.56% among 360,000; AID 651725; in the data active means activity change below about -65%; inconclusive means mostly about -30% to -63%
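Homogeneous AlphaScreen proximity assay pairing GST-Six1 with His-tagged Eya2 (added as 5X mix: 250 nM and 500 nM) in 50 mM Tris pH 8.0, 300 mM NaCl, 1 mM TCEP. Glutathione donor and nickel acceptor beads; 1 h, 37 °C, dark.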
TDP1 block: TDP1 (human) enzyme inhibition. Q9NUW8. Potency, µM (doses to about 130 µM), most hits filed as inhibitors. recombinant TDP1, AlphaScreen DNA substrate cleavage. hit rate 0.28% among 350,000; further: nearly all actives have a fitted effect of over 40% in size
Target sequence (Q9NUW8 whole entry, looked up): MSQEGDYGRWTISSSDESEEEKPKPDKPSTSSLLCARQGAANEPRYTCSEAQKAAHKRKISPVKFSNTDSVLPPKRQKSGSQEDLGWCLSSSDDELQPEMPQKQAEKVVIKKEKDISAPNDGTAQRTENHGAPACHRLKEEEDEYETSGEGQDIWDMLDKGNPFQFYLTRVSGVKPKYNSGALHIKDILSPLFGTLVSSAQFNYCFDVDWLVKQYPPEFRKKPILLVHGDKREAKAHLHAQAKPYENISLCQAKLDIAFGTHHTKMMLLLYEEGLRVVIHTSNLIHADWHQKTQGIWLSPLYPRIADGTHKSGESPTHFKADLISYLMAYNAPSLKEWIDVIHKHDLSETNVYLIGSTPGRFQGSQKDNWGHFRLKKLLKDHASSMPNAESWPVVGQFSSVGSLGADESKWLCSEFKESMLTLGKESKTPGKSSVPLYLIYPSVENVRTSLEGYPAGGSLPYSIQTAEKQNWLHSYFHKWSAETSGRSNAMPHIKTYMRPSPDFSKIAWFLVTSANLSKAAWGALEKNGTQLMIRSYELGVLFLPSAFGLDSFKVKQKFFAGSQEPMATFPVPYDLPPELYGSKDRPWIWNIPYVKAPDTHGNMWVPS
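Tdp1 1 nM final; 15 min RT w/ cpd; substrate 15 nM, 5 min; beads 10 ug/ml, 10 min; AlphaScreen read. Neg ctrl: no enzyme.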
IL-1B inflam inh: inhibitors of inflammasome signaling (IL-1 beta secretion); hit rate 4.7% among 360,000; THP-1 LPS/ATP IL-1B secretion, AlphaLISA, 16 h; active compounds read low; activity change, % at 57.5 µM; in the data active means activity change below about -50%; inconclusive means mostly about -30% to -49%
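THP-1 cells pretreated 1 hr with compounds (up to 57.5 uM final), then stimulated with LPS (250 ng/mL final) plus ATP (1.25 mM final); secreted IL-1B measured by AlphaLISA after 16 hr, decreased signal indicating inhibition.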
TDP1 cell noCPT: qHTS for Inhibitors of human tyrosyl-DNA phosphodiesterase 1 (TDP1): qHTS in cells in absence of CPT | DT40 Tdp1-/- hTDP1 cells, no CPT, ATP luminescence, 48 h | AID 686978, 2013 | hit rate 15% among 420,000 | Potency, µM (titrated, usually from 46.2 µM), usual class: inhibitors; further: nearly all actives have a fitted effect of over 55% in size
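Cells were dispensed at 400 per well, compounds added by pin tool, plates incubated ≥48 hr at 37 °C, then CellTiter-Glo added for 30 min at room temperature before luminescence reading. Line: DT40 Tdp1-/- complemented with hTDP1; camptothecin omitted.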
Numbers stand for hits; . = inactive; ? = inconclusive; / = no result given; ! = not active in a repeat. Unless noted, the call rests on the fitted dose curve; in most records, active means well fitted curve in the direction sought with a large enough effect; inconclusive means small, poorly fitted or top-dose-only effect, or another doubt; inactive means no such curve, though single readings can be large; an effect the other way counts as inactive or inconclusive.

SMILES	CtBP-E1A inh	TDP1 cell CPT	Six1-Eya2 inh	TDP1 block	IL-1B inflam inh	TDP1 cell noCPT
COc1ccc(NC(=O)CCN2CCN(c3ccc(F)cc3)CC2)cc1	/	23µM	.	/	.	?
CC(C)=NOc1cc(NC(=O)CCl)cc([N+](=O)[O-])c1	.	3.7µM	.	.	-100	4.1µM
CCOc1ccc(NC(=O)CC2Nc3cccc4cccc(c34)NC2=O)cc1 (stereo not drawn)	/	?	/	.	/	16.4µM
CCOC(=O)c1c(C)[nH]c(C)c1S(=O)(=O)N1CCN(c2ccc([N+](=O)[O-])cc2)CC1	/	?	.	.	.	13µM
COc1ccc(OC)c(C2Nc3c(C)cc(C)cc3-c3cc(C)nn32)c1 (stereo not drawn)	/	16µM	/	.	/	21µM
CCn1c(SCC(=O)N2CCCC(C)C2)nnc1-c1ccc(S(=O)(=O)N2CCN(C)CC2)cc1 (stereo not drawn)	.	.	.	.	.	.
Oc1[nH]c2ccc(Br)cc2c1N=NC(=S)Nc1ccc(F)cc1	?	1.3µM	?	.	.	2.91µM
CCCC(=O)C1=C(O)C(C(=O)OC)C(C)(C)CC1=Nc1ccc(N)cc1 (stereo not drawn)	.	.	.	.	.	.
CCOc1ccc(CCN2C(=S)N([C@@H](CC(C)C)CN3CCCC3CN3C(=S)NC[C@@H]3Cc3ccccc3)C[C@@H]2CC(C)C)cc1 (stereo partly drawn)	.	?	.	/	.	16µM
Cc1occc1C(=O)N/N=C/c1c[nH]c2ccccc12	.	.	.	.	.	.
CCOc1ccc(NC(=O)C2CCCN(S(C)(=O)=O)C2)cc1 (stereo not drawn)	.	.	.	/	.	.
COc1cc(C(=O)Nc2cc(C)c(O)c(-c3nc4cc(Cl)ccc4o3)c2)cc(OC)c1OC	/	/	/	.	/	/
CCNC(=O)CSc1nc2cc(S(=O)(=O)Nc3ccc(OC)cc3)ccc2o1	.	?	.	.	.	.
Cc1ccc(C)c(CN2C(=O)c3ccccc3S(=O)c3ccc(C(=O)NCCC4=CCCCC4)cc32)c1 (stereo not drawn)	/	15µM	/	.	/	16µM
CC(C)(C)c1ccc(-c2n[nH]c(=S)n2CC2CCCO2)cc1 (stereo not drawn)	.	?	.	.	.	16µM
Cc1ccc(CSc2nc(=O)c3c(C)cc(C)nc3n2C2CC2)cc1	/	20.6µM	/	.	/	20.6µM
COc1ccc(CC(=O)Nc2ccc(C(=O)Nc3ccccc3C(=O)O)cc2)cc1OC	-66.8	.	-75.7	.	.	.
Cc1cccc(-c2cccc(NC(=O)C3CCCN(C(=O)c4cccnc4)C3)c2)c1 (stereo not drawn)	.	18µM	.	.	.	15µM
O=C(c1cc2ccccc2oc1=O)N(c1ccccc1)C1C=CS(=O)(=O)C1 (stereo not drawn)	.	.	.	.	-54	.
O=C(CCc1c[nH]c2ccccc12)NCCc1ccc2c(c1)OCCO2	.	?	.	/	.	?
CN(C)c1ccc(/C=C2\c3ccccc3C(=O)N2c2ccccc2)cn1	.	9.2µM	.	/	.	.
COC(=O)c1ccc(/C=N\NC(=O)CC(=O)NCCc2ccccc2)cc1	.	.	.	.	.	13µM
CC(C)(C)OC(=O)N(CCc1ccccc1)Cc1ccccc1OCc1cccc(NC(=O)C2CC2)c1	.	?	.	/	.	?
CC(Cc1cccc(C(F)(F)F)c1)NCCOC(=O)c1ccccc1 (stereo not drawn)	.	?	.	.	.	18µM!
CSc1nnc(C)c(=O)n1COC(=O)COc1ccc2ccccc2c1	.	?	.	.	.	?
SMILES	CtBP-E1A inh	TDP1 cell CPT	Six1-Eya2 inh	TDP1 block	IL-1B inflam inh	TDP1 cell noCPT
COc1ccc(CCN2C(=O)CC(NCCc3ccc(S(N)(=O)=O)cc3)C2=O)cc1OC (stereo not drawn)	.	.	.	.	.	?
O=c1c(Cl)c(Cl)cnn1Cc1nnc(-c2ccccc2Br)o1	.	4.1µM	.	.	-96	1.8µM
CC1(C)CC(n2c(NCCO)nc3c(c2=O)C2(CCCC2)Cc2ccccc2-3)CCO1 (stereo not drawn)	.	?	.	.	-66	?
COc1ccc(NC(=O)CN2CCN(CC(=O)Nc3ccccc3OC)CC2)c(OC)c1	.	.	.	/	.	.
O=C(COC(=O)c1ccc(S(=O)(=O)Nc2ccccc2)cc1)NCc1ccco1	.	.	.	.	.	.
CC(=O)C1=C(O)C(=O)N(c2ccc(Br)cn2)C1c1ccccc1[N+](=O)[O-] (stereo not drawn)	.	.	.	/	.	.
COc1ccc(-c2cc(-c3ccccc3)nc(N3CCCC3)n2)cc1OC	.	.	.	.	.	.
Cc1ccccc1NS(=O)(=O)c1ccc(C(=O)NNC(=O)c2ccccc2O)cc1	.	?	.	/	.	?
Nc1c(-c2nc(-c3ccc(Cl)cc3)cs2)c2ccccn2c1C(=O)c1ccc2c(c1)OCO2	/	.	/	.	/	.
CC1CCc2nc3ccc(S(=O)(=O)N4CCC(C(=O)NCc5ccccc5Cl)CC4)cc3c(C(=O)O)c2C1 (stereo not drawn)	-66.2	.	-73.0	.	.	?
O=C1C=C(NNC(=O)c2cccnc2)CC(c2ccco2)C1 (stereo not drawn)	.	.	.	.	.	.
O=C(/C=C/c1ccccc1O)c1ccc(Cl)cc1	/	20.6µM	.	/	?	23.1µM
N[C@@H](C(=O)O)c1cc(O)ccc1Cl	/	2.4µM	/	.	/	1.2µM
Cc1ccc(N2CCN(CCCN3C(=O)C4CCCN4C3=O)CC2)cc1 (stereo not drawn)	.	.	.	.	.	.
CCCCN(CCCNC(=O)c1ccc(Sc2ccc(Cl)cc2)c(NC(C)=O)c1)c1ccccc1	/	?	/	.	/	.
CCc1ccccc1NC(=O)N1CCc2cc(OC)c(OC)cc2C1CC(=O)OC (stereo not drawn)	/	?	/	.	/	18µM
c1ccc2c(c1)nnn2Cc1nnc2sc(-c3ccc4c(c3)OCCO4)nn12	.	?	.	.	.	16µM
Cc1ccccc1-c1cc2nc(NCc3ccc(N(C)C)cc3)n(C)c(=O)c2s1	?	?	?	/	.	16.4µM
CC1(C)CC(=O)C(C=NCCN2CCN(C(=O)CCl)CC2)=C(O)C1	/	?	.	/	.	10µM
Cc1ccc(Nc2nnc(C)c3ccccc23)c(C)c1	/	.	.	/	.	?
COc1ccc(O)c(C(=O)c2cc(C#N)c(=O)n(Cc3ccccc3)c2)c1	.	?	.	.	.	?
